We go through 38 compounds from PubChem BioAssay (NCI).

Test [1] is described as follows: NCI Yeast Anticancer Drug Screen. Data for the rad50 strain (AID 155).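 Further: 0% = growth of vehicle-only cultures of the same strain.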 The note with it: S. cerevisiae rad50 strain growth inhibition; at 50.0 µM; active compounds read high. The gist of the method: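 A DNA repair-deficient yeast mutant serves as the test organism; compound-induced growth inhibition is calculated against vehicle-treated cells.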
Test [2] is described as follows: NCI Yeast Anticancer Drug Screen. Data for the mec2-1 strain (AID 157). To be noted: S. cerevisiae mec2-1 strain, at 50.0 µM, active compounds read high. The gist of the method: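 Yeast mec2-1 mutant treated with compound. Readout: growth inhibition vs vehicle controls.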
Test [3] can be described thus: NCI Yeast Anticancer Drug Screen. Data for the sgs1 mgt1 strain (AID 161).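 Further: 0% = growth of cultures given vehicle only.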 To be noted: S. cerevisiae sgs1 mgt1 strain, at 50.0 µM, active compounds read high. The gist of the method: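 Genetically altered yeast, compound exposure, growth inhibition relative to vehicle.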
Test [4] is described as follows: NCI Yeast Anticancer Drug Screen. Data for the cln2 rad14 strain (AID 165).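 Further: 0% = growth equal to vehicle treated cultures.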 To be noted: S. cerevisiae cln2 rad14 strain, at 50.0 µM, active compounds read high. An outline of the steps:
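cln2 rad14 yeast strain; compound exposure; growth inhibition read vs vehicle controls.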

Test [5] can be described thus: NCI Yeast Anticancer Drug Screen. Data for the bub3 strain (AID 167). The note with it: S. cerevisiae bub3 mutant strain, at 50.0 µM, active compounds read high. An outline of the steps: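 Inhibition values come from growth of compound-treated mutant yeast normalised to vehicle-treated controls.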
A short description of test [6]: NCI Yeast Anticancer Drug Screen. Data for the mlh1 rad18 strain (AID 175). The note with it: S. cerevisiae mlh1 rad18 strain growth inhibition; at 50.0 µM; active compounds read high. The gist of the method: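 Yeast w/ defined DNA-repair lesions; compound exposure; growth vs vehicle controls → % inhibition.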

SMILES strings stand for the structures. Compounds without any hit were thinned out: in the full panel of roughly 79,000, 15% have a hit. Values without a mark were called inactive. The source made the active and inactive calls. No stated cut-off is given here; in the data, active means growth inhibition above about 70%; inactive means the rest.

In the case of `COc1ccc(COC(=O)NNC(=O)C2CSC(c3ccccc3)N2C(C)=O)cc1` (stereo not drawn), the growth inhibition in test [1] is -23.4%; in test [2], 6.75%; in test [3], -15.8%; in test [4] it was 3.4%; in test [5], -8.9%; in test [6], -10.3%.
With `Cc1[nH]c(=O)[nH]c(=O)c1C`, the growth inhibition in test [1] was 4.05%; in test [2] it was -36.1%; in test [3], 1.8%; in test [4] it was 27.4%; in test [5], -11.9%; in test [6] it was 7.35%.
Regarding `CCOC(=O)c1ccc(Nc2nc3ccccc3o2)cc1`, the growth inhibition in test [1] was 5%; in test [2] it was -7.6%; in test [3] it was 9.05%; in test [4] it was -14.2%; in test [5], -0.95%; in test [6], 1.7%.
`C=C1C(=O)O[C@@H]2[C@H]1CC[C@H](C)[C@]1(O)CCC(=O)[C@@]21C`: the growth inhibition in test [1] is -5.3%; in test [2], -13.6%; in test [3], 14.2%; in test [4], 7.85%; in test [5], -4.75%; in test [6] it was 3%.
Turning to `NC(N)=NC(N)=Nc1ccc(C(=O)O)cc1`, the growth inhibition is -7.4% in test [1]; 5.95% in test [2]; -26.8% in test [3]; -29.2% in test [4]; -68% in test [5]; -4% in test [6].
`C=CCCCC1CCCNC1=O` (stereo not drawn): the growth inhibition was 5.05% in test [1]; 10.2% in test [2]; -8.2% in test [3]; 8.1% in test [4]; 4.05% in test [5]; 0.45% in test [6].
As to `Cc1ccc2cccc([N+](=O)[O-])c2n1`, the growth inhibition was 15.8% in test [1]; -23.5% in test [2]; 3.75% in test [3]; 27.4% in test [4]; 1.2% in test [5]; 14.3% in test [6].
In the case of `CC/C(C)=C1\OC(=O)C(C)C(O)C(Cc2cccnc2)NC(=O)C(NC(=O)c2ncccc2O)C(C)OC1=O` (stereo not drawn), the growth inhibition is -4.45% in test [1]; 3.7% in test [2]; 0.45% in test [3]; -10.4% in test [4]; -3% in test [5]; -14.9% in test [6].
In the case of `Cc1c(Cl)c(C)c(Cc2c(C)c(Cl)c(C)c(Cl)c2O)c(O)c1Cl`, the growth inhibition in test [1] was -4.7%; in test [2] it was -40.4%; in test [3], -20.6%; in test [4], -11.7%; in test [5], -5.2%; in test [6], -5.9%.
With `Cc1cc2c(=O)c3ccccc3[nH]c2c(C(=O)O)c1C`, the growth inhibition is 5.35% in test [1]; 0.85% in test [2]; 8.25% in test [3]; 10.2% in test [4]; -14.7% in test [5]; 38.2% in test [6].
`Nc1nc(N)nc(COc2ccccc2Cl)n1`: the growth inhibition in test [1] was 6.5%; in test [2], 8.5%; in test [3], 8.35%; in test [4], 9.4%; in test [5], 15.2%; in test [6], 13.2%.
`CCOC(=O)CC(=O)C(=O)NNC1=NCCN1`: the growth inhibition is 7.15% in test [1]; 11.6% in test [2]; 23.6% in test [3]; 2.45% in test [4]; 13.3% in test [5]; 15.2% in test [6].
Regarding `CCN(CC)CCOC(=O)Cc1ccc2c(=O)cc(-c3ccc(C)cc3)oc2c1`, the growth inhibition in test [1] was 7.75%; in test [2], -18.4%; in test [3], -13.6%; in test [4] it was 0.75%; in test [5], -1.55%; in test [6] it was -54.5%.
On to `O=C1C=CC[C@H](/C=C/c2ccccc2)O1`, for which the growth inhibition was 21.6% in test [1]; 31.8% in test [2]; 28.6% in test [3]; 24.4% in test [4]; 33.5% in test [5]; 48.9% in test [6].
As to `CC1OC(c2ccccc2Cl)OC1C` (stereo not drawn), the growth inhibition is 1% in test [1]; -2.75% in test [2]; -9.7% in test [3]; -8.5% in test [4]; -3.05% in test [5]; -11.7% in test [6].
`O=S(=O)(O)CC(O)CSSCC(O)CS(=O)(=O)O` (stereo not drawn): the growth inhibition in test [1] is 33.2%; in test [2], -3.55%; in test [3] it was 8.25%; in test [4], -4.05%; in test [5], 1.4%; in test [6] it was -9.1%.
`CCN(CC)CCC(CCN(CC)CC)(COC(=O)c1ccc([N+](=O)[O-])cc1)c1ccccc1`: the growth inhibition is 19.7% in test [1]; 9.1% in test [2]; 20.1% in test [3]; -4.15% in test [4]; -0.55% in test [5]; 12.6% in test [6].
Turning to `CCOC(=O)c1c(C(=O)Nc2ccccc2)c(-c2ccccc2)n(NC(=O)c2cccc(Cl)c2)c1C`, the growth inhibition in test [1] is 18.1%; in test [2], 10.3%; in test [3], 3.9%; in test [4] it was 7.2%; in test [5], -4.85%; in test [6], 21.5%.
Take `CCOc1ccccc1NC(=O)C(Br)C(Br)c1ccccc1` (stereo not drawn): the growth inhibition is -1.1% in test [1]; 0.65% in test [2]; 30.9% in test [3]; -20.9% in test [4]; 20.1% in test [5]; 42.3% in test [6].
For the compound `COc1ccc(Cl)cc1C(O)CN1CCCCC1` (stereo not drawn), the growth inhibition is -8.35% in test [1]; -11.9% in test [2]; -11.2% in test [3]; -37.5% in test [4]; 0.45% in test [5]; -6.3% in test [6].
`Cc1cc(Cl)ccc1NC(=O)Nc1c(Oc2ccc(Cl)cc2)ccc(Cl)c1S(=O)(=O)O`: the growth inhibition in test [1] is 76.8% (active); in test [2] it was 36.8%; in test [3] it was 55.5%; in test [4], 3.85%; in test [5], -0.75%; in test [6], 45.9%.
Turning to `COc1ccc2c(c1)C(=O)C(CO)C(C(=O)O)C2` (stereo not drawn), the growth inhibition in test [1] is -13.1%; in test [2], -17.1%; in test [3] it was -1.15%; in test [4] it was -24.6%; in test [5], -3.5%; in test [6], -24.8%.
Regarding `CC(O)CC(=O)c1ccc(O)cc1` (stereo not drawn), the growth inhibition in test [1] was -42%; in test [2], -41%; in test [3] it was -30.2%; in test [4], 1.7%; in test [5], -49.5%; in test [6] it was -41.3%.
For `OC(CC(c1ccccc1)c1cccc2ccccc12)(c1ccccc1)c1ccccc1` (stereo not drawn), the growth inhibition is -12.8% in test [1]; -17.9% in test [2]; -14.6% in test [3]; -7.65% in test [4]; -28.4% in test [5]; 3.3% in test [6].
In the case of `O=C(CC(C(=O)c1cccs1)c1ccsc1)c1ccc(Cl)s1` (stereo not drawn), the growth inhibition in test [1] is -5.35%; in test [2], -15%; in test [3] it was -11.1%; in test [4] it was 4.2%; in test [5] it was -2.2%; in test [6], -5.05%.
On to `Nc1nn2c(nc(N)c3c(N)[nH]nc32)c1N=Nc1ccc(Br)cc1`, for which the growth inhibition in test [1] was -1.35%; in test [2], 11.8%; in test [3], -4.95%; in test [4] it was 10.2%; in test [5] it was 13.2%; in test [6], 0.1%.
For `Cc1ccc(N2C(=O)CNC2=O)cc1`, the growth inhibition in test [1] was -10.3%; in test [2], -5%; in test [3], -7.8%; in test [4] it was -27.2%; in test [5] it was 1.2%; in test [6] it was -6.45%.
Consider `CC(=O)NC1=NN(C(C)=O)C(C)(c2ccccc2)S1=O` (stereo not drawn), for which the growth inhibition was 9.65% in test [1]; -1.25% in test [2]; 3.7% in test [3]; 10% in test [4]; -3.95% in test [5]; 14.7% in test [6].
As to `O=c1c(Br)c(-c2ccccc2Br)[nH]c2ccccc12`, the growth inhibition in test [1] was -1.25%; in test [2], 13.7%; in test [3], 11.3%; in test [4], 0.4%; in test [5] it was -3.45%; in test [6] it was -13.9%.
With `Cc1cc(OCc2ccc3ccccc3c2)ccc1Nc1cc(=O)[nH]c(=O)[nH]1`, the growth inhibition in test [1] was 3.65%; in test [2] it was 33.6%; in test [3] it was 18.6%; in test [4], -4.55%; in test [5], 33.6%; in test [6], 24.4%.
In the case of `O=c1c2ncccc2cc2n1CCc1c-2[nH]c2ccccc12`, the growth inhibition in test [1] was -15.3%; in test [2], -15.9%; in test [3], 6.3%; in test [4], -4.75%; in test [5], -1.1%; in test [6], -0.2%.
Take `Cc1c(C)c(C)c(CN2CCC(C)CC2)c(C)c1C`: the growth inhibition in test [1] is -2.55%; in test [2], 9.85%; in test [3] it was -14.9%; in test [4] it was -17.6%; in test [5] it was 3.45%; in test [6], -9.1%.
For the compound `COCC(=O)c1ccccc1-c1ccccc1`, the growth inhibition in test [1] is 13.6%; in test [2], -2.65%; in test [3], 3.15%; in test [4], -4.1%; in test [5], -11.2%; in test [6] it was 0.85%.
On to `CCC(Cc1ccco1)C(=O)NC(N)=O` (stereo not drawn), for which the growth inhibition was -10.2% in test [1]; 4.4% in test [2]; -9.8% in test [3]; -9.1% in test [4]; 0.65% in test [5]; 11.3% in test [6].
As to `CC1(C)OC2COC(c3[nH]nc(C(N)=O)c3C(=O)N=[N+]=[N-])C2O1` (stereo not drawn), the growth inhibition in test [1] was -11.3%; in test [2], -1.35%; in test [3], -12.1%; in test [4], 4.35%; in test [5], 7.85%; in test [6], -9.95%.
For the compound `c1ccc(CNCc2ccccc2)cc1`, the growth inhibition in test [1] was -2.65%; in test [2] it was 3.8%; in test [3], -37.8%; in test [4], -35.1%; in test [5], 18.6%; in test [6], 1.05%.
On to `COc1cccc(C2CC(C)(N3CCCC3)Oc3cc4c(cc32)OCO4)c1O` (stereo not drawn), for which the growth inhibition in test [1] was 7.5%; in test [2], 13.9%; in test [3] it was 10%; in test [4] it was 13.8%; in test [5] it was 28.6%; in test [6] it was -10.2%.
Consider `Nc1ccc(S(=O)(=O)Nc2nccs2)cc1`, for which the growth inhibition in test [1] is -0.6%; in test [2], -17.2%; in test [3] it was -3.7%; in test [4], 6.05%; in test [5], -1.85%; in test [6], -3.4%.
